Measured values as given in the supplement of paper PMC10849652.
About 7,900 targets were measured; listed, in parts, are those with a hit and a random draw of the rest. About 0.6% of all pairs of compound and target were hits.

What was measured:
Experiment in all cases: log2 fold change, soluble protein after heating vs DMSO (PISA); higher = thermal stabilisation; K562 cells, 10 uM, 30 min; active = over 0.2 and 3.5 SD of the protein, either way, in both replicates (recomputed)
[1] = compound: CC[C@@H]1C(=O)N(C)c2cnc(Nc3ccc(C(=O)NC4CCN(C)CC4)cc3OC)nc2N1C1CCCC1
How it was run: (§1)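 K562 cells at 2×10^6 cells/mL were given 10 μM compound for 30 min. Aliquots then went through 3 min of heating across 48°C-58°C, were pooled, and were extracted in PBS with 0.5% NP-40 at 4°C, and the supernatant after 21,000xg for 90 min was quantified by TMTpro 16plex LC-MS/MS with channel sums equalised. Thermal stability relative to control samples, from duplicates, is given as log2 fold change.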

volasertib = compound: CC[C@@H]1C(=O)N(C)c2cnc(Nc3ccc(C(=O)N[C@H]4CC[C@H](N5CCN(CC6CC6)CC5)CC4)cc3OC)nc2N1C(C)C [volasertib]
How it was run: as §1

[2] = compound: CC[C@H](C)N1C=C(C2=C(C=C(C=C21)C3=CN=C(C=C3)N4CCNCC4)C(=O)NCC5=C(C=C(NC5=O)C)C)C
How it was run: as §1

epoxomicin = compound: CC[C@H](C)[C@@H](C(=O)N[C@@H]([C@@H](C)O)C(=O)N[C@@H](CC(C)C)C(=O)[C@]1(CO1)C)NC(=O)[C@H]([C@@H](C)CC)N(C)C(=O)C [epoxomicin]
How it was run: as §1

[3] = compound: CCn1c(C(=O)N(C2CC2)C2CC2)cc2c3c(ncn3C)c(Nc3cc(C)n(C)n3)nc21
How it was run: as §1

[4] = compound: CCn1cc(-c2ccnc3[nH]c(-c4cccc(CN(C)C)c4)cc23)c(-c2ccc(NC(=O)N(C)C)cc2)n1
How it was run: as §1

[5] = compound: CN(C)CC(=O)Nc1ccc2[nH]c(=O)c3ccccc3c2c1
How it was run: as §1

rosiglitazone = compound: CN(CCOC1=CC=C(C=C1)C[C@H]2C(=O)NC(=O)S2)C3=CC=CC=N3 (racemic) [rosiglitazone]
How it was run: as §1

[6] = compound: CN1C2=C(C3=C1C(=O)N(N=C3)CC4=CC(=CC=C4)N)SC(=C2)S(=O)C
How it was run: as §1

[7] = compound: CN1CCC(CNc2ccc3ncc(-c4cccc(OC(F)(F)F)c4)n3n2)CC1
How it was run: as §1

saracatinib = compound: CN1CCN(CCOc2cc(OC3CCOCC3)c3c(Nc4c(Cl)ccc5c4OCO5)ncnc3c2)CC1 [saracatinib]
How it was run: as §1

sotrastaurin = compound: CN1CCN(c2nc(C3=C(c4c[nH]c5ccccc45)C(=O)NC3=O)c3ccccc3n2)CC1 [sotrastaurin]
How it was run: as §1

alvocidib = compound: CN1CC[C@H](c2c(O)cc(O)c3c(=O)cc(-c4ccccc4Cl)oc23)[C@H](O)C1 [alvocidib]
How it was run: as §1

Tubastatin A = compound: CN1CCc2c(c3ccccc3n2Cc2ccc(C(=O)NO)cc2)C1 [Tubastatin A]
How it was run: as §1

[8] = compound: CNC(=O)C1=CC=CC=C1NC2=NC(=NC=C2Cl)NC3=C(C=C(C=C3)N4CCOCC4)OC
How it was run: as §1

defactinib = compound: CNC(=O)c1ccc(Nc2ncc(C(F)(F)F)c(NCc3nccnc3N(C)S(C)(=O)=O)n2)cc1 [defactinib]
How it was run: as §1

rucaparib = compound: CNCc1ccc(-c2[nH]c3cc(F)cc4c3c2CCNC4=O)cc1 [rucaparib]
How it was run: as §1

[9] = compound: CNc1nc(-c2ccc3c(N)n[nH]c3c2)cc(N2C[C@@H](C(=O)NC3CCCCC3)CC[C@H]2C)n1
How it was run: as §1

encorafenib = compound: COC(=O)N[C@@H](C)CNc1nccc(-c2cn(C(C)C)nc2-c2cc(Cl)cc(NS(C)(=O)=O)c2F)n1 [encorafenib]
How it was run: as §1

[10] = compound: COC(=O)[C@H](CCSC)NC(=O)C1=C(C=C(C=C1)NC[C@H](CS)N)C2=CC=CC=C2
How it was run: as §1

Measured: log2 fold change

CDKN2AIP (UniProt Q9NXV6)
Sequence of UniProt Q9NXV6 (Q9NXV6 whole entry, looked up): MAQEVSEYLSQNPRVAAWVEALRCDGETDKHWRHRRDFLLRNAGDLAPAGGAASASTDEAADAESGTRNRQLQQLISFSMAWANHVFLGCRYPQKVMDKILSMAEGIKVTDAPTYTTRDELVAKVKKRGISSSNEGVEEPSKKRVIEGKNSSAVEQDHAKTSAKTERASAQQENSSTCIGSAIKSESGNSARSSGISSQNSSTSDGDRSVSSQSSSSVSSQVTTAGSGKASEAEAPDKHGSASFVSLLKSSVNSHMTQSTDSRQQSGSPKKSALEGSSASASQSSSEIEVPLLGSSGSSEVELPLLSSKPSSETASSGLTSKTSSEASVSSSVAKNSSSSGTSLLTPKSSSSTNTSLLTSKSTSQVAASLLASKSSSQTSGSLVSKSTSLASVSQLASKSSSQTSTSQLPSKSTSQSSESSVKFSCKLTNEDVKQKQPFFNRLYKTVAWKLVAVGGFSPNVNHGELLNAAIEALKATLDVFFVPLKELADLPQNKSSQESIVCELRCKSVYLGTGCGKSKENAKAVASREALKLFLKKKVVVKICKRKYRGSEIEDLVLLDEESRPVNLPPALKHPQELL
inactive: [1] 0.096 | volasertib 0.057 | [2] -0.001 | epoxomicin 0.095 | [3] -0.017 | [4] 0.008 | [5] 0.046 | rosiglitazone 0.025 | [6] 0.03 | [7] 0.094 | saracatinib 0.057 | sotrastaurin 0.023 | alvocidib 0.018 | Tubastatin A 0.013 | [8] 0.052 | defactinib 0.055 | rucaparib -0.055 | [9] 0.033 | encorafenib 0.02 | [10] -0.029

CHCHD1 (UniProt Q96BP2)
inactive: [1] -0.054 | volasertib -0.32 | [2] -0.001 | epoxomicin -0.026 | [3] -0.028 | [4] -0.009 | [5] 0.02 | rosiglitazone 0.035 | [6] 0.033 | [7] -0.191 | saracatinib -0.069 | sotrastaurin 0.059 | alvocidib 0.009 | Tubastatin A -0.025 | [8] 0.132 | defactinib 0.017 | rucaparib 0.114 | [9] 0.04 | encorafenib -0.037 | [10] -0.024

CNOT2 (UniProt Q9NZN8)
Sequence of UniProt Q9NZN8 (Q9NZN8 whole entry, looked up): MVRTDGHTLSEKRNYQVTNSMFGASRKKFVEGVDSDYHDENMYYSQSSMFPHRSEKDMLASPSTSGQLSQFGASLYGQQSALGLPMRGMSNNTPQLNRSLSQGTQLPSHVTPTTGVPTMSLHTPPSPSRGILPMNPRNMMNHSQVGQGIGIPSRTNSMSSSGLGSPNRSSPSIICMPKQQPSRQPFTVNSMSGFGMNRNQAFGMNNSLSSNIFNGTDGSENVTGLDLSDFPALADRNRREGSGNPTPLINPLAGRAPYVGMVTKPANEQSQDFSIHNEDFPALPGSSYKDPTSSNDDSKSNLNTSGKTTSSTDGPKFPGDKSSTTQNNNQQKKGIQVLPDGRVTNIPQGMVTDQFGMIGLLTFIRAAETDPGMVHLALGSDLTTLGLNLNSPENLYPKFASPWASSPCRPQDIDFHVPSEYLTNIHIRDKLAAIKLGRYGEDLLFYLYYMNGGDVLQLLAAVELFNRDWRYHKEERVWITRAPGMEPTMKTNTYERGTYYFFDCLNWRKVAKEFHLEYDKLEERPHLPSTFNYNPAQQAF
inactive: [1] -0.035 | volasertib -0.168 | [2] 0.021 | epoxomicin -0.034 | [3] -0.05 | [4] 0.085 | [5] 0.015 | rosiglitazone 0.007 | [6] 0.062 | [7] -0.027 | saracatinib -0.044 | sotrastaurin 0.007 | alvocidib -0.071 | Tubastatin A -0.005 | [8] -0.006 | defactinib -0.024 | rucaparib 0.052 | [9] 0 | encorafenib 0.012 | [10] -0.021

COX20 isoform 2 (UniProt Q5RI15)
Sequence of UniProt Q5RI15 (Q5RI15 whole entry, looked up): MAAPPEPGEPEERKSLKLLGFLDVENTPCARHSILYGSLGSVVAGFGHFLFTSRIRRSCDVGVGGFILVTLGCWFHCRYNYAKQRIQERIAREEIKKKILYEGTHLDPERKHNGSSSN
active: [4] 0.294
inactive: [1] -0.019 | volasertib 0.077 | [2] -0.01 | epoxomicin 0 | [3] 0.004 | [5] -0.038 | rosiglitazone 0.005 | [6] 0.002 | [7] 0.081 | saracatinib 0.005 | sotrastaurin 0.008 | alvocidib -0.025 | Tubastatin A -0.062 | [8] -0.028 | defactinib -0.017 | rucaparib 0.044 | [9] -0.025 | encorafenib -0.108 | [10] 0.009

COQ7 (UniProt Q99807)
Sequence of UniProt Q99807 (Q99807 whole entry, looked up): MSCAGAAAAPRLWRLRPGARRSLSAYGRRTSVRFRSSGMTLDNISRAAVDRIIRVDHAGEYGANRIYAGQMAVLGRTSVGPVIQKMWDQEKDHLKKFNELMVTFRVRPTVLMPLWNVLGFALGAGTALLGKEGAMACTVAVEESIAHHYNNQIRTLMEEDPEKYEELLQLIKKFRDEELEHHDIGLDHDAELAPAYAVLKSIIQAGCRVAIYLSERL
inactive: [1] -0.035 | volasertib -0.009 | [2] -0.01 | epoxomicin 0.013 | [3] -0.005 | [4] -0.041 | [5] -0.047 | rosiglitazone 0.038 | [6] 0.023 | [7] -0.05 | saracatinib 0.024 | sotrastaurin 0.055 | alvocidib 0.009 | Tubastatin A -0.009 | [8] 0.043 | defactinib 0.03 | rucaparib -0.062 | [9] -0.028 | encorafenib -0.058 | [10] 0.059

CLUH (UniProt O75153)
Sequence of UniProt O75153 (O75153 whole entry, looked up): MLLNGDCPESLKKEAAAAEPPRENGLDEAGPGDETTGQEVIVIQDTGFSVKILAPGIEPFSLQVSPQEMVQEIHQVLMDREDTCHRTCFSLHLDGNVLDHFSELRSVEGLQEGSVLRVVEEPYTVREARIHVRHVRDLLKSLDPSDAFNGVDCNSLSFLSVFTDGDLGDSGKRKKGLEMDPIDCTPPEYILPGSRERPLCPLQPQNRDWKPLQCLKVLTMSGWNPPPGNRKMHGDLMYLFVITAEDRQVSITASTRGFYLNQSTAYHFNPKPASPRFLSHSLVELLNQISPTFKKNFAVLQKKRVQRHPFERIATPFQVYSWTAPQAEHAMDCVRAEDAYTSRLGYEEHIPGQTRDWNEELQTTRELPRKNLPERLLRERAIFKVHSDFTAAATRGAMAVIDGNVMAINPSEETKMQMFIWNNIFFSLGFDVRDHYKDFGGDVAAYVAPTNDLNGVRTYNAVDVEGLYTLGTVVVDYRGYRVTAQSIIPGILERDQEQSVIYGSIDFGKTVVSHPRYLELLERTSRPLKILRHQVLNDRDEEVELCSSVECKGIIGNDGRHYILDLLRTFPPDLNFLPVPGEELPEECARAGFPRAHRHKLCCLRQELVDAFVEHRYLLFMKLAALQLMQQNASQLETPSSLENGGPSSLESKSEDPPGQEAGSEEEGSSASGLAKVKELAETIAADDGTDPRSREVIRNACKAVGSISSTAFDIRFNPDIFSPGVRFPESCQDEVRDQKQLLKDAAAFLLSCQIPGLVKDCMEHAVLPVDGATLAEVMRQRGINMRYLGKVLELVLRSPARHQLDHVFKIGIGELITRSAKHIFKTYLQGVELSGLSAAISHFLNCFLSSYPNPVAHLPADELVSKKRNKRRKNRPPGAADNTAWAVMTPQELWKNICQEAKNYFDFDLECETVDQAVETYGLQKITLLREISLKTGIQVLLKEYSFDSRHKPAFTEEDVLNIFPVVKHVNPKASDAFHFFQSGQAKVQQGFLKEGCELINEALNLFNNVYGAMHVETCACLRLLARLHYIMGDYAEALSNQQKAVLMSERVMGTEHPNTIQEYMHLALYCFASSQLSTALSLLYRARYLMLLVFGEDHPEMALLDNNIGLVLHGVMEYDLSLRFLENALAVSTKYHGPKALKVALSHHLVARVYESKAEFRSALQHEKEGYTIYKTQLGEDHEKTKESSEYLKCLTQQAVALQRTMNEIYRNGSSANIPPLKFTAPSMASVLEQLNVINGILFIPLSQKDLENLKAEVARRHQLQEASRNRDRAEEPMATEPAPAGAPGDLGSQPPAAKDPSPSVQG
inactive: [1] 0.225 | [2] 0.015 | epoxomicin -0.028 | [3] 0.047 | [4] -0.113 | [5] 0.094 | rosiglitazone 0.134 | [6] 0.019 | saracatinib -0.032 | sotrastaurin -0.141 | alvocidib -0.006 | Tubastatin A 0.033 | [8] -0.049 | defactinib -0.04 | rucaparib 0.239 | [9] 0.133 | encorafenib -0.044 | [10] -0.046
active: volasertib 0.632 | [7] 0.387

CDK5RAP3 isoform 4 (UniProt Q96JB5)
Sequence of UniProt Q96JB5 (Q96JB5 whole entry, looked up): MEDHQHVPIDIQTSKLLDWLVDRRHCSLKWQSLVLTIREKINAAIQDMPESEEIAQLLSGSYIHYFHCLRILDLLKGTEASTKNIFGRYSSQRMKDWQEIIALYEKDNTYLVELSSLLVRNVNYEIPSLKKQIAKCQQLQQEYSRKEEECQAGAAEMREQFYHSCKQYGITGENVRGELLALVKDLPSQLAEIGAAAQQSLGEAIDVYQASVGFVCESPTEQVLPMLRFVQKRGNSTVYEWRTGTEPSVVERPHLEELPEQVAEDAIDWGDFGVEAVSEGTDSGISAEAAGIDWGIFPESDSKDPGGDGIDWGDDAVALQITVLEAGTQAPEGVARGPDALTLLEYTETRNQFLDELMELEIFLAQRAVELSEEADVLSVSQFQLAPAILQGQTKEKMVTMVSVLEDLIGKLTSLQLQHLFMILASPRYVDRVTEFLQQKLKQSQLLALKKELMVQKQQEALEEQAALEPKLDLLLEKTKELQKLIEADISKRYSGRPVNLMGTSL
inactive: [1] -0.056 | [2] 0 | epoxomicin 0.021 | [3] -0.044 | [4] -0.007 | [5] 0.033 | rosiglitazone 0.055 | [6] -0.024 | [7] -0.002 | saracatinib -0.009 | sotrastaurin -0.099 | alvocidib -0.066 | Tubastatin A 0.024 | [8] 0.035 | defactinib -0.045 | rucaparib -0.029 | [9] 0.002 | encorafenib 0.033 | [10] -0.043
active: volasertib -0.296

COX5A (UniProt P20674)
Sequence of UniProt P20674 (P20674 whole entry, looked up): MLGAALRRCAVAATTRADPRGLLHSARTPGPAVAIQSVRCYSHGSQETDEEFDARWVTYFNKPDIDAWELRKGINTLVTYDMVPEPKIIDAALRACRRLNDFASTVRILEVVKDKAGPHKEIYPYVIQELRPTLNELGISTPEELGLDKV
inactive: [1] 0.048 | volasertib -0.08 | [2] -0.081 | epoxomicin 0.234 | [3] -0.018 | [4] 0.072 | [5] -0.001 | rosiglitazone -0.042 | [6] -0.063 | [7] 0.269 | saracatinib -0.063 | sotrastaurin 0.025 | alvocidib -0.063 | Tubastatin A -0.015 | [8] 0.043 | defactinib -0.016 | rucaparib 0.011 | [9] 0.007 | encorafenib -0.036 | [10] 0.11
